In PubChem BioAssay:

Experiment: small-molecule microarray binders of probe aEGFR, primary screen, biochemical, biotinylated probe, 635/667 nm fluorescence (AID 1097);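 note: probe is a biotinylated anti-EGFR antibody binding compounds printed on slides; score combines fluorescence near 667 nm and signal to noise of each spot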
Conditions: higher = more signal

Q: For `COC(=O)[C@@]1(Cc2ccc(OC)cc2)[C@H]2c3cc(C(=O)N(C)C)n(Cc4ccc(C)c(F)c4F)c3C[C@H]2CN1C(=O)c1ccccc1`, which composite z-score is on record?
A: -0.0972

Q: For `CCCC=C(CCC)[C@@H](NS(=O)(=O)c1ccc(-c2ccccc2)cc1)c1ccc(C(=O)OC)cc1`, which composite z-score is on record?
A: -0.059

Q: With `CCOC(=O)[C@H]1C/C=C/C[C@H](C(=O)OCC)C(=O)O[C@H]2[C@@H](OC)O[C@H](CO)[C@@H](OC(=O)Nc3ccc(Br)cc3)[C@@H]2OC1=O` as the compound, how does the composite z-score read?
A: -0.121

Q: With `C=C[C@H](OC)[C@@H](OC(=O)Nc1ccc(SC)cc1)c1ccc(O)c(F)c1` as the compound, how does the composite z-score read?
A: -0.12

Q: Which composite z-score does the source give for `COCCOC(=O)N1C(=O)[C@@]2(c3cc(C#CCNC(N)=O)ccc31)[C@H](c1ccc(OCCO)cc1)N1[C@H](c3ccccc3)[C@H](c3ccccc3)OC(=O)[C@H]1[C@@H]2C(=O)N1CCCCCCC1` here?
A: 0.0199

Q: With `CN(C)c1ccc(C(O)C2C=CC3C(=O)NC(=O)C3N2Nc2ccc(Cl)cc2Cl)cc1` (stereo unspecified) as the compound, how does the composite z-score read?
A: -0.125

Q: With `COCCOC(=O)N1C(=O)[C@@]2(c3cc(C#CCC(C(=O)OC)C(=O)OC)ccc31)[C@H](C(=O)N1CCN(c3ncccn3)CC1)[C@H]1C(=O)O[C@H](c3ccccc3)[C@H](c3ccccc3)N1[C@@H]2c1ccc(O)cc1` as the compound, how does the composite z-score read?
A: -0.0675

Q: For `COCCOC(=O)N1C(=O)[C@@]2(c3ccccc31)[C@H](C(=O)N1CCc3cc(OC)c(OC)cc3C1)[C@H]1C(=O)O[C@H](c3ccccc3)[C@H](c3ccccc3)N1[C@@H]2c1ccccc1OCCO`, which composite z-score is on record?
A: -0.0717

Q: Which composite z-score does the source give for `CC(C)=C1C(=O)C(c2ccccc2)=C2CN3C(=O)N(CCc4ccccc4)C(=O)[C@]3(Cc3ccccc3)[C@H]21` here?
A: -0.138

Q: Which composite z-score does the source give for `CO[C@H]1COC(=O)CC=C[C@H](C)COC(=O)[C@@H](OCc2ccccc2)C=C[C@@H]1C` here?
A: -0.322

Q: With `[N-]=[N+]=NCc1ccccc1C[C@@]1(C(=O)N2CCOCC2)N=C(c2ccc(OCCCO)cc2)O[C@@H]1c1ccccc1N=[N+]=[N-]` as the compound, how does the composite z-score read?
A: 0.318
